Results published in PubChem BioAssay (EPA / NIEHS).
Records with an inconclusive call do not appear. Where a structure was tested more than once in an assay, its records may differ in their call. Calls of active or inactive are those of the source. The calls were made as follows: active = hit-call score of the fitted dose curve at least 0.9, where 1 is the maximum; inconclusive = response in the unintended direction; inactive = score below 0.9.

Assay: Tanguay_ZF_120hpf_SOMI_legacy: (Legacy) Oregon State University Tanguay Lab 120 Hour Post-fertilization zebrafish Assay for Somite Malformation (AID 2283647)
Procedure: Tanguay_ZF_120hpf_legacy is a whole embryo, multiplexed endpoint assay using zebrafish larvae exposed for 120 hours post fertilization on a 96-well plate.Tanguay_ZF_120hpf_SOMI_legacy is one of one assay component(s) measured or calculated from the Tanguay_ZF_120hpf_legacy assay. It is designed to make measurements of zebrafish development as detected with brightfield microscopy of developing zebrafish embryos.Data from the assay component Tanguay_ZF_120hpf_SOMI_legacy was analyzed into 1 assay endpoints. This assay endpoint, Tanguay_ZF_120hpf_SOMI_legacy, was analyzed in the positive analysis fitting direction relative to DMSO as the negative control and baseline of activity. Using a type of morphology reporter, gain-of-signal activity can be used to understand changes in developmentals as they relate to the whole embryo. To generalize the intended target to other relatable targets, this assay endpoint is annotated to the zebrafish development intended target family, where the subfamily is somitogenesis.
Zebrafish husbandry: Tropical 5D wild-type adult zebrafish were housed in at an approximate density of 1000 per 100 gallon tank at the Sinnhuber Aquatic Research Laboratory, Oregon State University, Corvallis, OR. Each tank was kept at standard laboratory conditions of 28C on a 14-h light/10-h dark photoperiod in fish water consisting of reverse osmosis water supplemented with a commercially available salt (Instant Ocean). Spawning funnels were placed into the tanks the night prior, and embryos were collected and staged. To increase bioavailability, the chorion was enzymatically removed using pronase (63.6mg/ml, >/= 3.5U/mg, Sigma-Aldrich: P5147) at 4 hours post fertilization (hpf) using a custom automated dechorionator.Chemical exposures: Six hpf dechorionated embryos were placed 1 embryo per well in a 96-well plate prefilled with 90 ul of EM using automated embryo placement systems (AEPS). Ten microliters of each row of dilution plate 2 was added to 2 exposure plates. The final DMSO concentration used was 0.64% (vol/vol). Thirty-two embryos were also exposed to 5uM trimethyltin chloride (positive control). Plates were sealed to prevent evaporation and foil covered to reduce light exposure and kept in a 28C incubator. Embryos were statically exposed until 120 hpf. At 24 hpf, embryos were assessed for photomotor response using a custom photomotor response analysis tool (PRAT) and for developmental toxicity endpoints (MO24: mortality at 24 hpf, DP: developmental progression, SM: spontaneous movement, and NC: notochord distortion). At 120 hpf, locomotor activity was measured using Viewpoint Zebralab and assessed for 18 endpoints. Zebrafish acquisition and analysis program (ZAAP), a custom program designed to inventory, acquire, and manage zebrafish data, was used to collect developmental endpoints as either present or absent (i.e., binary responses were recorded). If mortality occurred for an embryo (at either 24 or 120 hpf), the non-mortality endpoints were not measured.

Q: With `CCOC1Oc2ccc(OS(C)(=O)=O)cc2C1(C)C` (configuration not stated) as the compound, how does the outcome read?
A: inactive

Q: For `OCCOc1ccccc1`, which outcome is on record?
A: inactive

Q: Which results are given for `CC(C)(C)C(O)C(Oc1ccc(Cl)cc1)n1cncn1` (configuration not stated)?
A: outcome: inactive; AC50: 46 µM (active)

Q: Which outcome does the source give for `O=C(O)C(F)(F)C(F)(F)C(F)(F)C(F)(F)C(F)(F)C(F)(F)C(F)(F)F` here?
A: inactive

Q: Which outcome does the source give for `Cc1[nH]c(=O)n(C(C)(C)C)c(=O)c1Cl` here?
A: inactive

Q: With `CNC(=O)Oc1cccc(N=CN(C)C)c1` as the compound, how does the outcome read?
A: inactive

Q: For `CCN(CC)C(=O)SCc1ccc(Cl)cc1`, which outcome is on record?
A: inactive

Q: For `COP(=S)(OC)Oc1ccc([N+](=O)[O-])cc1`, which outcome is on record?
A: inactive

Q: With `CC(C)N(C(=O)COc1nnc(C(F)(F)F)s1)c1ccc(F)cc1` as the compound, how does the outcome read?
A: inactive

Q: Which outcome does the source give for `CCC(C)Nc1c([N+](=O)[O-])cc(C(C)(C)C)cc1[N+](=O)[O-]` (configuration not stated) here?
A: inactive

Q: With `CCOCN(C(=O)CCl)c1c(C)cccc1CC` as the compound, how does the outcome read?
A: inactive

Q: For `O=S(=O)(O)C(F)(F)C(F)(F)C(F)(F)C(F)(F)C(F)(F)C(F)(F)C(F)(F)C(F)(F)F`, which AC50 is on record?
A: 33.8 µM (active)

Q: What about the outcome of the same compound?
A: inactive

Q: For `Oc1ccc(Cl)cc1Cc1ccccc1`, which outcome is on record?
A: inactive

Q: Which outcome does the source give for `CC(C)(C)C(O)/C(=C\c1ccc(Cl)cc1Cl)n1cncn1` (configuration not stated) here?
A: inactive

Q: Which outcome does the source give for `CCCN(CCC)c1c([N+](=O)[O-])cc(C(F)(F)F)cc1[N+](=O)[O-]` here?
A: inactive

Q: For `O=C(Nc1ccccc1)Nc1cnns1`, which outcome is on record?
A: inactive

Q: Which outcome does the source give for `C#CCN1C(=O)COc2cc(F)c(N3C(=O)C4=C(CCCC4)C3=O)cc21` here?
A: inactive

Q: For `C[C@H]1[C@H](c2ccc(Cl)cc2)SC(=O)N1C(=O)NC1CCCCC1`, which outcome is on record?
A: inactive

Q: With `CN1CSC(=S)N(C)C1` as the compound, how does the outcome read?
A: inactive

Q: For `CC[C@H](C)[C@H]1O[C@]2(C=C[C@@H]1C)C[C@@H]1C[C@@H](C/C=C(\C)[C@@H](O[C@H]3C[C@H](OC)[C@@H](O[C@H]4C[C@H](OC)[C@@H](O)[C@H](C)O4)[C@H](C)O3)[C@@H](C)/C=C/C=C3\CO[C@@H]4[C@H](O)C(C)=C[C@@H](C(=O)O1)[C@]34O)O2` (tested in a mixture with another compound), which outcome is on record?
A: inactive

Q: For `N#Cc1c(Cl)c(Cl)c(Cl)c(C#N)c1Cl`, which outcome is on record?
A: inactive

Q: Which outcome does the source give for `O=S1OCC2C(CO1)C1(Cl)C(Cl)=C(Cl)C2(Cl)C1(Cl)Cl` (configuration not stated) here?
A: inactive

Q: With `N#CN` as the compound, how does the outcome read?
A: inactive

Q: Which outcome does the source give for `O=C(NC(=O)c1c(F)cccc1F)Nc1ccc(OC(F)(F)C(F)OC(F)(F)F)c(Cl)c1` (configuration not stated) here?
A: inactive

Q: Which outcome does the source give for `Oc1cc(Cl)ccc1Oc1ccc(Cl)cc1Cl` here?
A: inactive

Q: Which outcome does the source give for `O=[N+]([O-])c1c(Cl)c(Cl)c(Cl)c(Cl)c1Cl` here?
A: inactive

Q: Which outcome does the source give for `CNC(=O)/C=C(\C)OP(=O)(OC)OC` here?
A: inactive

Q: Which outcome does the source give for `ClC1C(Cl)C(Cl)C(Cl)C(Cl)C1Cl` (configuration not stated) here?
A: inactive

Q: Which outcome does the source give for `O=[N+]([O-])/N=C1\NCCN1Cc1ccc(Cl)nc1` here?
A: inactive

Q: With `CCC(C)(C)C(=O)OC1=C(c2ccc(Cl)cc2Cl)C(=O)OC12CCCCC2` as the compound, how does the outcome read?
A: inactive

Q: For `COc1nn(CSP(=S)(OC)OC)c(=O)s1`, which outcome is on record?
A: inactive

Q: For `O=C(O)CCCOc1ccc(Cl)cc1Cl`, which outcome is on record?
A: inactive

Q: Which outcome does the source give for `COP(=O)(OC)OC=C(Cl)Cl` here?
A: inactive

Q: With `CCCN(CCOc1c(Cl)cc(Cl)cc1Cl)C(=O)n1ccnc1` as the compound, how does the outcome read?
A: inactive

Q: For `CC(C)OC(=O)Nc1cccc(Cl)c1`, which outcome is on record?
A: inactive
